# NPC1 promoter act – activators of NPC1 promoter; 320,000 tested, 2.4% active; Potency, µM (top dose mostly 9.22 µM), without a hit: at the highest dose activation, hits mostly activators; Huh7 NPC1 promoter luciferase reporter, 24 h; note: % of control where 0% means no effect; nearly all actives have a fitted effect of over 60% in size
#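 In 1536-well qHTS, Huh7 cells harboring an NPC1 promoter–luciferase construct received compound for 24 h; activation was quantified by luminescence following luciferase reagent addition.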
# SMN2 splice up – SMN2 splice variant enhancement; HEK293 SMN2-luciferase splicing reporter, luminescence, 30-36 h; Potency, µM (highest dose often 46.1 µM), without a hit: at the top dose activity change, positive = activation, most hits filed as activators; 210,000 tested, 2.8% active; note: % of control where 0% means no effect; nearly all actives have a fitted effect of over 55% in size
#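 qHTS luciferase splicing reporter: luminescence rises when SMN2 exon 7 is included in transfected HEK293 cells. Compound exposure lasted 30-36 h at 37C, with 4.5 mM final sodium butyrate as control, followed by a ONE-Glo read.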
# FLuc modulator – firefly luciferase modulation, counter-screen for miR-21 project; P08659; purified FLuc, Km substrates, luminescence inhibition; Potency, µM (doses to about 57.5 µM), inactives show at the highest dose activity change, negative = inhibition, actives largely listed as inhibitors; 360,000 tested, 6.9% active; AID 588342;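 note: plate controls were vehicle for no effect and reference inhibitor for full effect; nearly all actives have a fitted effect of over 55% in size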
# Target sequence (P08659 whole entry, looked up): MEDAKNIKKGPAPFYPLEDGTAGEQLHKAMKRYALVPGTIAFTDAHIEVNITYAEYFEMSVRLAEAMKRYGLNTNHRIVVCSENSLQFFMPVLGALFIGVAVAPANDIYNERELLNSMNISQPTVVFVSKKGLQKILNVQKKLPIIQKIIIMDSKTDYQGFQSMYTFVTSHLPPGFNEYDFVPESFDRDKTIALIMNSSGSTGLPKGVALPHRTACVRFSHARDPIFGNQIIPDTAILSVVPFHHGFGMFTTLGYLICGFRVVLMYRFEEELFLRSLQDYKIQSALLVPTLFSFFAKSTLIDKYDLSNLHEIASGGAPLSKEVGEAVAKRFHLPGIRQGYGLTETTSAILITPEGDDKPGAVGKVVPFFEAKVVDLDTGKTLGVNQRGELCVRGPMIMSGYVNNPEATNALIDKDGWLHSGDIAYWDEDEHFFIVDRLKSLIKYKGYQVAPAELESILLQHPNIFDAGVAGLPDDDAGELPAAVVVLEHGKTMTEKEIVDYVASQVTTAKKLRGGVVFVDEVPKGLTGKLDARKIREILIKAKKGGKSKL
#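 Purified P. pyralis luciferase, 10 nM final, with Km-level 10 uM D-luciferin and 10 uM ATP in 50 mM Tris acetate pH 7.5, 10 mM Mg acetate, 0.01% Tween-20, 0.05% BSA; 6-point qHTS titration about 60 µM downward; luminescence read.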
# ELG1 genotoxic – inducers of genotoxicity in HEK293T ELG1-luciferase cells. HEK293T ELG1-luciferase reporter, luminescence, 16 h. Potency, µM (highest dose often 46 µM), without a hit: top-dose activity change, positive = activation, most hits filed as activators. 330,000 tested, 1.3% active; note: % of control where 0% means no effect; nearly all actives have a fitted effect of over 60% in size
#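 ELG1-luciferase HEK293T cells, 2,000/well; compound pinned in; 16 hr, 37 °C, 5% CO2; ONE-Glo, 30 min RT; luminescence on CCD imager.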
# Rab9 promoter act – activators of Rab9 promoter; Huh7 Rab9 promoter-luciferase reporter, luminescence, 24 h; Potency, µM (highest dose often 9.22 µM), inactives show at the highest dose activation, negative = inhibition, actives largely listed as activators; 320,000 tested, 2.8% active; note: % of control where 0% means no effect; nearly all actives have a fitted effect of over 60% in size
#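 Cells were plated at 1500 per well in reduced-serum medium with 10% FBS and left 2 h. Compound in DMSO was then added for 24 h at 37 °C. Reporter signal was read by luminescence after 10 min with luciferase detection reagent.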
# * marks the source's active call; other numbers are inactive results; u = inconclusive; x = no result shown; [ ] = dose if it differs, or a comment. Sampled rows, rich in hits. Any-hit rate of the full collection: about 7.4%. Calls come from the whole dose curve; as a rule, active = well fitted curve in the direction sought with a large enough effect; inconclusive = small, poorly fitted or top-dose-only effect, or another doubt; inactive = no such curve, though single readings can be large; an effect the other way counts as inactive or inconclusive. Potency is the fitted concentration of half-maximal effect.
SMILES,NPC1 promoter act,SMN2 splice up,FLuc modulator,ELG1 genotoxic,Rab9 promoter act
O=C(CNS(=O)(=O)c1cccc(F)c1)OCC(=O)N1CCCC1=O,-1%,x,13%,1%,-3%
COc1ccc2c(Sc3ccccc3)c(C(=O)NCCc3ccc(Cl)cc3)[nH]c2c1,x,x,5.4µM*,x,x
O=C(Nc1ccc2c(c1)OCO2)Nc1ccc(Cl)cc1Cl,u,u,4.8µM*,u,u
CCCCc1nc2c(c3c1C[C@H](C)OC3)CN(C(=O)NCc1ccco1)CC2,x,-9%[9.22 µM],x,x,x
O=S(=O)(NCC1COc2ccccc2O1)c1ccccc1F (centres undefined),x,x,x,0%,x
COc1ccc(Oc2cc(C(F)(F)F)nc(N(C)C)n2)cc1,-2%,-2%,2%,-1%,-2%
Cc1cc(C)cc(NC(=O)CN2C(=O)CCc3cc(S(=O)(=O)N4CCCCC4)ccc32)c1,x,x,-7%,x,x
Cc1ccc2c(c1)N(C(=O)CCC(=O)N1CCC(C(N)=O)CC1)CC(C)O2 (centres undefined),-1%,x,6%,2%,2%
CCN(CC)c1ccc(-c2nc3cnccc3n2C)cc1,4µM*,u,4.8µM*,u,4µM*
NC(=O)c1c(NC(=O)C2CCCO2)sc2c1CCCCC2 (centres undefined),27%,u,17µM*,u,u
COc1ccc(C2(c3ccc(OC)cc3)NC(=O)N(CC(=O)N(C)c3ccccc3)C2=O)cc1,3.5µM*,x,19µM*,u,2.2µM*
Cc1ccccc1NC(=O)CSc1nc(-c2ccc(F)cc2)nc2c1Cc1ccccc1O2,x,15%,0%,x,x
O=C1CCC/C1=C/Nc1ccc(Cl)cc1,1%,3%,-17%,11%,22%
Cc1cccc(/C(N)=N/OC(=O)Cc2ccccc2)c1,14%,11%,15µM*,u,20%
CCc1ccc(NC(=O)c2ccccc2Br)cc1,1.4µM*,13µM*,11µM*,-13%,2µM*
Oc1ccc(Cl)cc1-c1cc(-c2ccccc2)n[nH]1,-7%,16%,u,12%,-4%
COc1cc(/C=N/O)ccc1OCc1ccc(Cl)cc1,0.63µM*,6.3µM*,1.3µM*,2.1µM*,0.4µM*
CCn1c(C)nnc1SCC(=O)Nc1ccc(N2CCOCC2)cc1,2%,x,u,1%,4%
O=C(CSc1ccc(-c2ccccc2)nn1)Nc1ccc2c(c1)OCCO2,21%,16µM*,11µM*,u,u
Cc1ccc(-c2nc(N/N=C/c3cccnc3)c3ccccc3n2)cc1,u,u,0.12µM*,u,3.5µM*
O=C(O)c1ccc(C(=O)Nc2ccc(F)cc2)cc1,-2%,x,-16%,-1%,-1%
CCn1c(SCC(=O)c2c(N)n(C3CC3)c(=O)[nH]c2=O)nc2cc(S(N)(=O)=O)ccc21,0%,x,4%,-1%,-5%
COc1ccc(-c2cc(C(=O)OCC(=O)N(C)C)c3ccccc3n2)cc1,4%,u,9.5µM*,-1%,23%
COC(=O)[C@@]1(Cc2ccc(OC)cc2)[C@H]2c3cc(C(=O)N(C)C)n(Cc4ccc(C)o4)c3C[C@H]2CN1C(=O)c1ccccc1,x,-2%,x,x,x
Cc1ccccc1NC(=O)Nc1nnc(Cc2ccc([N+](=O)[O-])cc2)s1,-2%,-5%,4%,9%,-3%
SMILES,NPC1 promoter act,SMN2 splice up,FLuc modulator,ELG1 genotoxic,Rab9 promoter act
CCN1CCN(Cc2ccc(NC(=O)c3ccc(C)c(NC(=O)c4ccc5n[nH]nc5c4)c3)cc2C(F)(F)F)CC1,-2%,x,19µM*,-1%,1%
C/C(=N\NC(=O)c1c(Cl)c(C)nn1C)c1cccc(NC(=O)c2cccc(F)c2)c1,2%,x,11µM*,-17%,16%
CN(CC(=O)Nc1ccccc1C(F)(F)F)C(=O)CN1C(=O)C2CCCCC2C1=O (centres undefined),0%,x,3%,1%,-5%
c1cc2c3c(cccc3c1)NC(c1ccc3c(c1)OCO3)N2,u,x,27µM*,2%,0%
CCCCOc1ccc(C2C(=O)N(C3CCCCC3)CC(=O)N2CCCC)cc1 (centres undefined),x,x,4%,x,x
N#Cc1ccccc1Sc1ccccc1C(=O)Nc1ccc2ccccc2c1,-1%,-10%,-3%,-2%,-6%
Nn1c(SCc2ccccc2)nc2ccccc21,1.8µM*,x,19µM*,u,3.2µM*
COc1cc(OC)c2c(=O)c(-c3ccccc3)coc2c1,x,11µM*,x,x,x
Clc1ccc(-c2nc(Cc3ccccc3)no2)cc1,u,0%,12µM*,21µM*,u
NC(N)=NC(=O)c1nc(Cl)c(N2CCCCCC2)nc1N,u,8%,4.3µM*,16µM*,u
CCOC(=O)c1cnc2c(ccc3ccccc32)c1N,1.6µM*,x,u,8.2µM*,1.1µM*
CCOc1ccc(NC(=O)CN(C)C(=O)c2cc(-c3ccc(OC)cc3)nc3ccccc23)cc1OCC,-1%,x,13µM*,-27%,2%
COc1ccc(NC(=O)CCCc2ccc(OC)c(C)c2)cc1,3%,x,-9%,-4%,9%
COc1ccc(S(=O)(=O)N(C)C[C@H]2Oc3ccc(NC(=O)Nc4ccc5c(c4)OCO5)cc3C(=O)N([C@H](C)CO)C[C@@H]2C)cc1,x,x,x,-1%,x
Cc1ccc(C(=O)Nc2ccccc2C(=O)NC(C(=O)O)C(C)C)cc1 (centres undefined),u,13µM*,11µM*,u,u
Cc1ccc(NC(=O)C(C)Sc2nc(-c3ccccc3)c(C#N)c(=O)[nH]2)c(C)c1 (centres undefined),x,x,12µM*,x,x
Cc1ccccc1NC(=O)Nc1ccc(C(F)(F)F)cc1,23%,x,2.4µM*,1%,2.2µM*
CCOC(=O)c1ccccc1NC(=O)COC(=O)CSc1ccccc1,4%,x,-7%,-1%,-22%
CCN(CC)C(=O)c1sc(NC(=O)c2cccs2)c(C#N)c1C,-8%,x,-14%,-3%,-8%
Clc1ccccc1-c1nnc(COc2ccccc2)o1,x,13µM*,21µM*,x,x
CCc1ccc(OCC(=O)N2c3ccccc3CCc3ccccc32)cc1,1%,x,-2%,-5%,-1%
Nc1nnc(CSCc2cccc(Br)c2)s1,0%,-1%,u,4%,-3%
COCc1nn2c(N)c(-c3ccccc3)cnc2c1-c1ccccc1,2.8µM*,x,0.85µM*,u,2.8µM*
Cc1cccc(Nc2nc(-c3ccc(O)c(O)c3)cs2)n1,-9%,x,21µM*,u,-2%
O=C(/C=C/c1cccc(F)c1)Nc1cc(S(=O)(=O)N2CCOCC2)ccc1Cl,x,x,x,-7%,x
COc1cc(O)c2c(c1)OC(c1ccc(O)cc1)CC2=O (centres undefined),2%,x,-5%,u,-4%
N#CC(Cc1ccc(OC(F)F)cc1)c1nc2ccccc2[nH]1 (centres undefined),u,u,8.5µM*,u,u
Cc1ccccc1OCC(=O)Nc1ccncc1,-6%,x,u,2%,-4%
